The values that follow come from PubChem BioAssay (NCATS).

Results filed as inconclusive are left out. Entries that show only a call come without a potency. Unmarked numbers belong to inactive results. The source made the active and inactive calls. Calls come from the whole dose curve; as a rule, active = well fitted inhibition curve with a large enough effect; inconclusive = small, poorly fitted or top-dose-only effect; inactive = no such curve, though single readings can be large or run the other way.

The test system of the test is Zika virus NS2B-NS3 protease (linked construct). Put plainly: Primary screen NINDS Rhodamine qHTS for Zika virus inhibitors (AID 1347160). Note: nearly all actives have a fitted effect of over 55% in size. The conditions noted are these: purified NS2B-NS3 protease, Rhodamine110 substrate fluorescence; series mostly up to 57.1 µM. A digest of the protocol:
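Percent inhibition, normalized to uninhibited and enzyme-free controls, is fitted to a 4-parameter Hill equation. Fluorescence change comes from a 15-min cleavage of 1.5 microM bis-peptide Rhodamine110 substrate by 25 nM linked NS2B-NS3 at room temperature.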
(Quantitative high-throughput screening tests each substance at several concentrations.)
`N[C@H]1Cc2ccccc2N(O)C1=O`: the Potency entry is “inactive”.
On to `N[C@@]1(C(=O)O)CC[C@H]2[C@H](C(=O)O)[C@H]21`, for which the Potency entry was “inactive”.
The same measure, in the same setting: for `C=C(CO[C@@H]1O[C@H](CO[C@@H]2OC[C@](O)(CO)[C@H]2O)[C@@H](O)[C@H](O)[C@H]1O)C1Cc2cc(C(C)=O)ccc2O1` (stereo partly specified) the value was “inactive”; for `COc1cc2ncnc(Nc3cccc(Cl)c3F)c2cc1OC(=O)N1CCN(C)C[C@H]1C`, “inactive”.
With `O=C(O)C1CN(Cc2ccc(-c3nc4cc(Cc5ccccc5F)ccc4s3)c(F)c2)C1`, the activity change, negative = inhibition is -8.39% [at 10.7 µM].
On to `CC1(C)CCC[C@@]2(C)C1[C@H](OC(=O)/C=C/C=C/C(=O)O)C=C1COC(=O)[C@@]12O` (stereo partly specified), for which the Potency entry was “inactive”.
